Source: PubChem BioAssay
The source made the active and inactive calls. Unless noted, how the calls were made is not given here.

Experiments:
[1] = A549 cell viability effects, profiling panel, calcein-AM fluorescence, 48 h, basal (AID 1162); details: higher = more signal; further: test concentration not given here
[2] = adipocyte viability effects, profiling panel, cell-based, 3T3-L1 adipocytes, calcein-AM fluorescence, 48 h, basal (AID 1163); details: 3T3-L1 adipocytes viability, higher = more signal; further: test concentration not given here
[3] = HepG2 cell viability effects, profiling panel, calcein-AM fluorescence, 48 h, basal (AID 1164); details: higher = more signal; further: test concentration not given here
[4] = MM1S cell viability effects, profiling panel, calcein-AM fluorescence, 48 h, basal (AID 1165); details: higher = more signal;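 further: viability of MM1S multiple myeloma cells under basal unstimulated conditions; test concentration not given here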
[5] = basal RPMI8226 viability, no added stimulus, profiling panel, cell-based, calcein-AM fluorescence, 48 h, PK04 Diversity Set (AID 1166); details: RPMI8226 myeloma viability, higher = more signal;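 further: cells grown under basal conditions without added stimulus; test concentration not given here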
[6] = basal HepG2 mitochondrial membrane potential changes, profiling panel, cell-based, JC-1 fluorescence, 24 h, 100 nL compound (AID 1167); details: higher = more signal; further: test concentration not given here
[7] = basal 3T3-L1 adipocyte mitochondrial potential changes, profiling panel, cell-based, JC-1 fluorescence, 3T3-L1 adipocytes, 24 h, 100 nL compound (AID 1168); details: JC-1 mitochondrial fluorescence, higher = more signal, called active from +8 up or from −8 down; further: test concentration not given here
[8] = basal RPMI8226 mitochondrial membrane potential changes, profiling panel, cell-based, JC-1 fluorescence, 24 h, 100 nL compound (AID 1169); details: RPMI8226 myeloma, JC-1 mitochondrial potential fluorescence, higher = more signal; further: test concentration not given here
[9] = basal MM1S mitochondrial membrane potential changes, profiling panel, cell-based, JC-1 fluorescence, 24 h, 100 nL compound (AID 1170); details: higher = more signal; further: test concentration not given here
[10] = A549 lung cancer cell viability effects, profiling panel, resazurin fluorescence, 24 h, PK04 Diversity Set (AID 1171); details: higher = more signal, called active from +8 up or from −8 down; further: test concentration not given here
[11] = HepG2 liver cancer cell viability effects, profiling panel, resazurin fluorescence, 24 h, PK04 Diversity Set (AID 1172); details: higher = more signal; further: test concentration not given here
[12] = basal S. cerevisiae growth modulation, no modifier, primary screen, OD600, strain BY4716, 24 h, basal condition (AID 1173); details: OD600, 24 h, higher = more signal, called active from +8 up or from −8 down
[13] = MM1S myeloma cell viability, profiling panel, resazurin fluorescence, basal, 24 h, PK04 Diversity Set (AID 1174); details: higher = more signal, called active from +8 up or from −8 down;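 further: MM1S multiple myeloma cell line; test concentration not given here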
[14] = biological target: Dihydroorotate dehydrogenase (quinone), mitochondrial (Plasmodium falciparum (isolate 3D7)) (UniProt Q08210); test: PfDHODH enzyme inhibitors, primary screen, biochemical, C-terminal His tag, absorbance 600 nm (AID 1175); details: DCIP absorbance 600 nm, higher = more signal, called active from +8 up or from −8 down;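 further: recombinant parasite enzyme with a five histidine tag at its C terminus; test concentration not given here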
[15] = P. aeruginosa biofilm formation inhibitors, primary screen, strain PAO1, LB-PBS medium, absorbance 600 nm (AID 1176); further: test concentration not given here; details: P. aeruginosa PAO1 growth/biofilm, A600, 12 h; higher = more signal
[16] = S. cerevisiae RM11-1a growth modifiers, primary screen, strain RM11-1a, OD600, basal, 24 h (AID 1177); details: OD600, 24 h, higher = more signal, called active from +8 up or from −8 down;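 further: cultures grown under basal conditions with no added stressor; test concentration not given here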
[17] = E. coli acrAB mutant growth effects, primary screen, E. coli filamentation inducers, strain DRC39, OD650, 24 h (AID 1178); details: higher = more signal, called active from +8 up or from −8 down;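 further: growth measured as culture turbidity by optical density at 650 nm; test concentration not given here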
[18] = E. coli acrAB mutant growth effects, primary screen, E. coli filamentation inducers, strain DRC39, OD650, 48 h (AID 1179);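 further: screen aims at cell division blockers that make cells filament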; details: E. coli DRC39 delta-acrAB growth, higher = more signal, called active from +8 up or from −8 down
[19] = RPMI8226 myeloma cell viability, profiling panel, resazurin fluorescence, basal, 24 h, PK04 Diversity Set (AID 1180); details: higher = more signal;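 further: RPMI8826 multiple myeloma cell line at 5000 cells per well; test concentration not given here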
[20] = biological target: E3 ubiquitin-protein ligase XIAP (Homo sapiens) (UniProt P98170); test: XIAP binders, primary screen, biophysical, small-molecule microarray, fluorescence 635 nm (AID 1181); details: small-molecule microarray binding, higher = more signal;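 further: score merges 667 nm emission and signal to noise over triplicate slides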
Sequence of E3 ubiquitin-protein ligase XIAP (Homo sapiens) (P98170 whole entry, looked up): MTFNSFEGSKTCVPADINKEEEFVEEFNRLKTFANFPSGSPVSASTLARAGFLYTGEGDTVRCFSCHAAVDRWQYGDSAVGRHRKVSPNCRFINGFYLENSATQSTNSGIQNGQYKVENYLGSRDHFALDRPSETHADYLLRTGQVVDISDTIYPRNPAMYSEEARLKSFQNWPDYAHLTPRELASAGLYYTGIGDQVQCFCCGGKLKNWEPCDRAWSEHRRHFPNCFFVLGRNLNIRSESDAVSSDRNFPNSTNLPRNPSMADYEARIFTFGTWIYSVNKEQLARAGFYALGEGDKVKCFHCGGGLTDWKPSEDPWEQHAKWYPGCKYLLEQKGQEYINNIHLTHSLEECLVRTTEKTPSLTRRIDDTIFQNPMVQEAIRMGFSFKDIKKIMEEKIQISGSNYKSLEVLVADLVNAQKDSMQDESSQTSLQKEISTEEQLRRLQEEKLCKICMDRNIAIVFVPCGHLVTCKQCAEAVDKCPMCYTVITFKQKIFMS

Sequence of Dihydroorotate dehydrogenase (quinone), mitochondrial (Plasmodium falciparum (isolate 3D7)) (Q08210 whole entry, looked up): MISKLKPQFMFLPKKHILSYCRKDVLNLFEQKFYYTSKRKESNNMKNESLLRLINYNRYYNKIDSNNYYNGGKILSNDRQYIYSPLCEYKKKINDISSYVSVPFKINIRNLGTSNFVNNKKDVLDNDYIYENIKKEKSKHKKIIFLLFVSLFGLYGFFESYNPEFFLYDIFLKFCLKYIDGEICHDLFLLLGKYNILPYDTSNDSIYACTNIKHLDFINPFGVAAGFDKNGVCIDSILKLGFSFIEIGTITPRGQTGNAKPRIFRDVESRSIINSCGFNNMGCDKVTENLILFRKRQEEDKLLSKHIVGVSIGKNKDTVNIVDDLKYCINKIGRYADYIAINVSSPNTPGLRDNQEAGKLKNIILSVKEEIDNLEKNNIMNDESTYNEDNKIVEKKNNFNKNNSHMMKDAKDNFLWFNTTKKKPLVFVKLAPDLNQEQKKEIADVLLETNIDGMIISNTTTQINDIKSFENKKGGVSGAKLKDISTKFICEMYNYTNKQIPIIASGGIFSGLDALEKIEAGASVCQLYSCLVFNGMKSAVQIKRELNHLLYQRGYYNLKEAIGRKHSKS

| Compound | z-score [1] | z-score [2] | z-score [3] | z-score [4] | z-score [5] | z-score [6] | z-score [7] | z-score [8] | z-score [9] | z-score [10] | z-score [11] | z-score [12] | z-score [13] | composite z-score [14] | z-score [15] | z-score [16] | z-score [17] | z-score [18] | z-score [19] | composite z-score [20] |
| --- | --- | --- | --- | --- | --- | --- | --- | --- | --- | --- | --- | --- | --- | --- | --- | --- | --- | --- | --- | --- |
| C=CC[C@@]1(C(=O)N(C)C)N=C(c2ccc(OCCCO)cc2)O[C@@H]1c1ccccc1N=[N+]=[N-] | 0.459 | -0.423 | 0.571 | -0.761 | -1.51 | -0.328 | 1.04 (inactive) | -0.874 | -1.31 | -1.48 (inactive) | -0.614 | 0.093 (inactive) | -2.82 (inactive) | -0.007 (inactive) | 0.314 (inactive) | 0.274 (inactive) | -0.112 (inactive) | 0.0912 (inactive) | -1.71 | 0.0794 |
| COC(=O)[C@@]1(Cc2ccc(OC)cc2)[C@H]2c3cc(C(=O)N4CCCC4)n(Cc4ccccc4)c3C[C@H]2CN1C(=O)c1ccccc1 | -0.549 | 0.39 | -0.331 | -1.63 | -2.12 | 2.44 | -1.07 (inactive) | -0.933 | -1.3 | -2.5 (inactive) | -2.62 | 1.04 (inactive) | -0.912 (inactive) | -0.264 (inactive) | 0.219 (inactive) | 0.479 (inactive) | -0.559 (inactive) | 0.0434 (inactive) | -3.16 | -0.065 |
| C=CCNC(=O)[C@@H]1[C@H]2C(=O)O[C@H](c3ccccc3)[C@H](c3ccccc3)N2[C@H](c2ccc(OCCO)cc2)[C@@]12C(=O)Nc1ccc(C#Cc3ccc(OC)cc3)cc12 | -0.717 | 1.82 | -0.969 | -0.891 | -1.86 | -1.12 | 1.05 (inactive) | -0.592 | -0.913 | -1.03 (inactive) | -0.662 | 1.84 (inactive) | -0.718 (inactive) | -4.91 (inactive) | 1.81 (inactive) | 2.6 (inactive) | -1.48 (inactive) | -1.2 (inactive) | -1.25 | 0.0181 |
| C=C(CCCC)C(=O)CC[C@H](OC(=O)c1cccnc1)c1ccccc1OCCO | 0.414 | 1.54 | -0.664 | -3.22 | -1.65 | 0.663 | -0.916 (inactive) | -0.587 | -0.491 | 1.1 (inactive) | 0.619 | -0.716 (inactive) | -2.19 (inactive) | -0.363 (inactive) | -0.317 (inactive) | -1.61 (inactive) | 0.836 (inactive) | -0.0762 (inactive) | -2.29 | 0.0374 |
| CN(C)C(=O)[C@]1(Cc2ccccc2CN=[N+]=[N-])N=C(c2ccc(OCCCO)cc2)O[C@@H]1c1ccccc1CN=[N+]=[N-] | -0.999 | 1.59 | 0.309 | -2.26 | -4.24 | 0.644 | -0.735 (inactive) | -1.13 | -0.0198 | 0.113 (inactive) | -0.053 | -0.868 (inactive) | -1.19 (inactive) | 0.587 (inactive) | 1.06 (inactive) | -0.111 (inactive) | 0.187 (inactive) | -0.719 (inactive) | -1.1 | 0.0015 |
| C[C@]1(C(=O)NC2CC2)c2ccccc2C(=O)N(Cc2cc(C(F)(F)F)cc(C(F)(F)F)c2)[C@H]1c1ccc(CO)cc1 | 1.34 | 0.254 | 1.44 | 0.274 | 0.56 | 2.04 | -0.0278 (inactive) | -0.105 | -0.262 | 0.89 (inactive) | 0.546 | -0.66 (inactive) | 0.43 (inactive) | 0.262 (inactive) | -0.506 (inactive) | 0.558 (inactive) | 1.11 (inactive) | 0.833 (inactive) | 0.367 | -0.0646 |
| COC(=O)c1c(CC[C@@H](CO)NC(=O)N[C@@H](C)Cn2cc(C3(O)CCCCC3)nn2)oc(C(C)=O)c1C(=O)OC | 0.0154 | 0.93 | -0.0256 | 0.0508 | -1.82 | -0.637 | 1.17 (inactive) | -0.44 | 0.414 | -1.04 (inactive) | -1.26 | -2.52 (inactive) | -0.131 (inactive) | -2.71 (inactive) | 0.0793 (inactive) | -0.314 (inactive) | 0.104 (inactive) | -0.305 (inactive) | -0.8 | -0.039 |
| COC(=O)[C@@]1(Cc2ccc(F)cc2)[C@H]2c3cc(C(=O)N(C)C)n(Cc4ccc(S(C)(=O)=O)cc4)c3C[C@H]2CN1C(=O)c1ccccc1 | -0.379 | -0.631 | 0.137 | 0.373 | -0.198 | 3.32 | -0.224 (inactive) | 0.059 | 0.125 | -0.46 (inactive) | -0.304 | 0.571 (inactive) | -0.0532 (inactive) | 0.382 (inactive) | 0.122 (inactive) | 0.325 (inactive) | -0.104 (inactive) | 0.118 (inactive) | -1.04 | -0.102 |
| CC(C)(C)OC(=O)CC[C@]1(C(=O)NCC(O)CO)COC(c2ccc(OCCCO)cc2)=N1 (stereo not given in full) | 0.208 | -0.388 | -0.665 | -1.01 | 0.418 | -0.76 | 0.176 (inactive) | 0.527 | -0.23 | 0.706 (inactive) | 0.245 | 0.525 (inactive) | 0.198 (inactive) | 0.563 (inactive) | 0.826 (inactive) | 1.51 (inactive) | 0.116 (inactive) | 0.0752 (inactive) | 0.467 | -0.181 |
